The supplement of paper PMC12645437, “Orthogonal IMiD-Degron Pairs Induce Selective Protein Degradation in Cells” (ACS Chemical Biology, 2025)
Over roughly 8,300 sequences, “log2 fold change of degron read counts, EGFP-low vs EGFP+ sorted cells (limma voom), compound-induced degradation” has its median near -1.1; the highest 2% begin near 3.2. For the sample, the highest values were picked, then their nearest neighbours and some sequences at random.

T1: CRBN, Q96SW2
T1 chain: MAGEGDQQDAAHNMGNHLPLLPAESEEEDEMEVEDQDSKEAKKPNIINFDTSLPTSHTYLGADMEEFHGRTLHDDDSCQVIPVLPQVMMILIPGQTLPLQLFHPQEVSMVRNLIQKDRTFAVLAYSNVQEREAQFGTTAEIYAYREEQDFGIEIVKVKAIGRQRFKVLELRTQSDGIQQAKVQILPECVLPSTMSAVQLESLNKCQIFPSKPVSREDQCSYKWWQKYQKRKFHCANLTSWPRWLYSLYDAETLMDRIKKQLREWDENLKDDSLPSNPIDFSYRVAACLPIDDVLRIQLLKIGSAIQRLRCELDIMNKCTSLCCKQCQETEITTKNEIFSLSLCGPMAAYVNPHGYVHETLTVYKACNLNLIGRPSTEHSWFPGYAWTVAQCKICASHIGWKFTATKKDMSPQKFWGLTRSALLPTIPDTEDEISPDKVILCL

B1: 46F_47I_49P_50I_52G_53H_54Q_55F_67L_, Q9UKT9 (peptide)
chain: FICPICGHQFTQKGNLLRHIKL
B2: 46F_47G_49D_50V_52G_53A_54M_55F_67L_, Q9UKT9 (peptide)
chain: FGCDVCGAMFTQKGNLLRHIKL
B3: 46F_47T_49P_50I_52G_53R_54E_55F_67L_, Q9UKT9 (peptide)
chain: FTCPICGREFTQKGNLLRHIKL
B4: 46F_47L_49N_50Q_52G_53H_54M_55F_67L_, Q9UKT9 (peptide)
chain: FLCNQCGHMFTQKGNLLRHIKL
B5: 46F_47K_49E_50Q_52G_53A_54Q_55F_67L_, Q9UKT9 (peptide)
chain: FKCEQCGAQFTQKGNLLRHIKL
B6: 46F_47S_49P_50I_52G_53H_54E_55F_67L_, Q9UKT9 (peptide)
chain: FSCPICGHEFTQKGNLLRHIKL
B7: 46L_47I_49N_50Q_52G_53F_54P_55C_67L_, Q9UKT9 (peptide)
chain: LICNQCGFPCTQKGNLLRHIKL
B8: 46F_47M_49N_50I_52G_53A_54W_55F_67L_, Q9UKT9 (peptide)
chain: FMCNICGAWFTQKGNLLRHIKL

Biological target: T1, CRBN, Q96SW2
Assay: log2 fold change of degron read counts, EGFP-low vs EGFP+ sorted cells (limma voom), compound-induced degradation; higher = more compound-induced degradation of the degron-EGFP fusion; degrons are variants of IKZF1/3 zinc finger 2; compound dose not given here
Conditions: Jurkat, 18 h
[1] = compound: compound 19 (5-tert-butyl-thalidomide)
[2] = compound: compound 22 (5-morpholino-thalidomide)
[3] = compound: compound 33 (diphenyl IMiD analogue)
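Further: pooled lentiviral library of zinc finger degron-EGFP fusions in mCherry-positive Jurkat cells, FACS-sorted after compound exposure, with degron abundance counted by next-generation sequencing.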

Sequence | log2 fold change of degron read counts [1] | log2 fold change of degron read counts [2] | log2 fold change of degron read counts [3] | log2 fold change of degron read counts (compound: thalidomide)
B1 | -2.44 | -2.12 | -1.5 | -1.12
B2 | 0.868 | -0.562 | -0.229 | -1.8
B3 | -1.73 | -0.622 | -0.517 | 0.583
B4 | -2.55 | -2.97 | -3.4 | -2.9
B5 | -2.76 | -3.28 | -3.17 | -2.41
B6 | -2.38 | -3.52 | -2.42 | -2.6
B7 | -2.14 | -2.53 | -2.15 | -1.65
B8 | -1.88 | -2.01 | -0.0323 | -1.08
